B1: ENSMUSG00000042529.435|Kcnj12|146:150 (ssRNA)
RNA: GGGAGUUCUACAGUCCGACGAUCGCUUCGAUAUCCGCAUGCUAAGAGAGAGAGAGAGAGAGAGAGAGAGAGAGAGAGAGAGAGCUGCACAGGAUGAAGCAGCUGCCCUGAGCCCAUCUGGUGCUGUGCACCUGGUCCUUGUCCAGCCGAGGGCCUGGGGGCAGAAGAACACACCAUAGGGAGGCCCUUCAUACGGUGUCUGCCCUAUGUGAGGUCAUAGAAUGUUAAAUCUAUUUUAAACGGUGAAACUGGAGAAUUUUCAUGUUAUUUUCAAUAAUAGUGGUAUCUAAAGAUGUAGGCAACACUCUUGCGGUCGCACUAGUGUGGAAUUCUCGGGUGUCAAGG
B2: ENSMUSG00000035202.98|Lars2 (ssRNA)
RNA: GGGAGUUCUACAGUCCGACGAUCGCUUCGAUAUCCGCAUGCUAUCCUGCUCAGUACGAGAGGAACCGCAGCUAGCUUGUGUCUCCAGUGUCUUUUACCAUCACAGGCCCUGGCUCUGUGCUACCUCCCUAGAAUACCUGUGGUUCAUCACCUUCAGCUCACACUCCAUUCAGACAAUGCUCACUUAGGCCUACAAGCAAGGGAGAGGCUUAAGCACAAGGUCUUUAAGCUUGAUACUGUGCCUGGUCUCAAUGCCUAGAAAUUCCAACUUAACUGUCGCUAUCAUAAAGGAUUUUAAAUUUUUCUCUUGCGGUCGCACUAGUGUGGAAUUCUCGGGUGUCAAGG
B3: ENSMUSG00000090935.628|Synj2bp (ssRNA)
RNA: GGGAGUUCUACAGUCCGACGAUCGCUUCGAUAUCCGCAUGCUAGUCUUAAACUGAUUAGUAACACUAUGACUUACCCUGAGAUCUAAGUAUUGCUAUAAAGAGACUGAAGAGGAGAGAAUAAAGUAUUUUCCUAGGACUACAUAGUUGGUAAAAGAGAAUCAUGAUUUAAACUCUGGACUAUGGAUGGCAGUAUCAGUAAUAUUCCCUCAUAGCUAGCAGUCCUCAUGCAAGGUCUCUGAACAAAAGCAACGUAUCACCUGCAAAUGCUUGGGUUUCAUCCCAUUCUUAUGGAGUGAGAUGAGCUCUUGCGGUCGCACUAGUGUGGAAUUCUCGGGUGUCAAGG
B4: ENSMUSG00000061578.1408|Ksr2|69:73 (ssRNA)
RNA: GGGAGUUCUACAGUCCGACGAUCGCUUCGAUAUCCGCAUGCUACUCCACGGACCUCAGGCCCACUGUUUUCUCCAUGUCUGUCUGUACUGACUGUUGCAGAAUGAGCUGAUCAUACAUCUUGAUUCUCCAUUUUCCUUCUGGACCACAUGUCUCUUCCUUUUCCUUUUUAGAUCUGUCUUGCUCUCUGUCUCUCUCACUCAUUGCCAACAUGUUGCUGGGAAAGAAUAUUUGAUUUAGAUGCCAAUCAGGAAGGCAAGUAGGAUGGAUGGAUGAGUGAGUGGAUAGGUAGGUAUAUAAAUGGACUCUUGCGGUCGCACUAGUGUGGAAUUCUCGGGUGUCAAGG
B5: ENSMUSG00000031028.69|Tub|109:121;139:143 (ssRNA)
RNA: GGGAGUUCUACAGUCCGACGAUCGCUUCGAUAUCCGCAUGCUAUGGAGGUACAGAGGGAGAGGAAGCACAAGCCUGGCUGCUGUGGCUCAGCCAUCCACUCAGCCUACGAGUCAGAGACAGUGGGUGUCCCGGGAAGCAGGGGUACAGUGACACACACACAUACUACAGGGCACUCAAGCUCAUACUAGAAAAAGCUCUGGUGGUCAGCAGAAAGCACUCCCACUUCAAAAGGGCCCAUUAGGCCCAAAGGGGGUUAGGAGUGGUAGGGAUAGGUGCGUGGCAGGUCCCUGCUAGGAUUGCAGCUCUUGCGGUCGCACUAGUGUGGAAUUCUCGGGUGUCAAGG
B6: ENSMUSG00000028439.266|Fam219a|244:248 (ssRNA)
RNA: GGGAGUUCUACAGUCCGACGAUCGCUUCGAUAUCCGCAUGCUAUGCUGGUCUGGUCUGAGGGAGGAAAGCUGAGGCUGUAGCUCAGUGAGAUGGUGGCUCUCCCAUGGCUGAAGACAAGUGCAAGCAGAGAGAGCCUCAGGCUGCUGGGCCUCGGACCCACGAGCCUCCUCUCACUGAGCCAGUGCGGCCAGAGUGUCUCUCCUUCAGGCGCCCCACAUGCCAGCAUUUCCACCCUCUGGAUUCUCCUCACAUGUCACUCUCCAGGUGCCGGGGCCUAGAGUGGGCCACACAGAAGGAGGAGUCUCUUGCGGUCGCACUAGUGUGGAAUUCUCGGGUGUCAAGG
B7: ENSMUSG00000042529.487|Kcnj12 (ssRNA)
RNA: GGGAGUUCUACAGUCCGACGAUCGCUUCGAUAUCCGCAUGCUAGAUGUGCGUCUCACUGGCCUCUGCCUGCCUCUCCCGCCUGCGGAGCACUUACACUUCCUGGGGCCCCUGCAGCUGGACCAUGUACAGGGCUCCCUGGGGCUUGUCCUCAGGGGCAGAGAAGGACAUGGUGGCAGCAGCACUGAGAACAGGAGCAUGGCCUCUCUCAGACCCCAGGGCAGUCAUUCAGUCUUUUCCAUGGACACUCCCCACCGCUCCACAUACUGCCUCCGCCUCAUUCUUGGGCUCUUCCUGCCUUGCUGCUCUUGCGGUCGCACUAGUGUGGAAUUCUCGGGUGUCAAGG
B8: ENSMUSG00000004113.203|Cacna1b (ssRNA)
RNA: GGGAGUUCUACAGUCCGACGAUCGCUUCGAUAUCCGCAUGCUAGCAUCGUGGAUGAGGUACGGCCUCAGGAAGCAUCGGGUGGAUUGGGUGGGAGCUGCUCAGAGCAGCACGGGGGCUUGUGUCUUAGGGACAUUGACAGUGUCCAUCAGCAUGUCAGAGAAGCAGCUGUAGUGCCCGUGUUUCUCCCUGAGUCAUGGGUUCUGAAGAAGCCAGAGCGGCACAAUGCGUGCUUGCAUGAGGCACUUUCAGCCUUUUUAAAUCUGACUCUCAGGGAUGGGAUGCCUGCCAAGUAGGGUGUAAUCCUCUUGCGGUCGCACUAGUGUGGAAUUCUCGGGUGUCAAGG
B9: ENSMUSG00000058297.40|Spock2 (ssRNA)
RNA: GGGAGUUCUACAGUCCGACGAUCGCUUCGAUAUCCGCAUGCUAGGACUGGGGAGUGUGGCUUGUGUGUAUGUGUGAUAUGAGAUGUGUGUGUAUGAUGUGAGAUGUGAGUGUGUGAUGUGAGAUGUGUGUAUGUGAGAUGUGUGUGUGUGUGUGUGUGUGUGUGAUGUGAGUCACCCAAAGGUCCCUAUGUUAUUGAUUUUCAAAUGCACACUUUCACACACAAGGAUACACUAACAGACCAAAAUCAAUGAGAUGUCCCUGAUCCUGCCCCUCAGCCCAACACCUGGAAUCCCUGCCCUGCCCUCUUGCGGUCGCACUAGUGUGGAAUUCUCGGGUGUCAAGG
B10: ENSMUSG00000058297.38|Spock2|23:27;31:44;53:64;78:84;93:102;108:133 (ssRNA)
RNA: GGGAGUUCUACAGUCCGACGAUCGCUUCGAUAUCCGCAUGCUAUCCAGUGGGGGAGGACUGGGGACACACGCUACACACAUACACACAUAUGAGAACACACACAUACAUGUGAGAUGUGACACACACAUGUGAGAACACACAUACUGAGAACACACACACACACACACACACACACAUGUGAGUCACCCAAAGGUCCCUAUGUUAUUGAUUUUCAAAUGCACACUUUCACACACAAGGAUACACUAACAGACCAAAAUCAAUGAGAUGUCCCUGAUCCUGCCCCUCAGCCCAACACCUGGAAUCUCUUGCGGUCGCACUAGUGUGGAAUUCUCGGGUGUCAAGG
B11: ENSMUSG00000058297.41|Spock2 (ssRNA)
RNA: GGGAGUUCUACAGUCCGACGAUCGCUUCGAUAUCCGCAUGCUAGGGAGUGUGGCUUGUGUGUAUGUGUGAUAUGAGAUGUGUGUGUAUGAUGUGAGAUGUGAGUGUGUGAUGUGAGAUGUGUGUAUGUGAGAUGUGUGUGUGUGUGUGUGUGUGUGUGAUGUGAGUCACCCAAAGGUCCCUAUGUUAUUGAUUUUCAAAUGCACACUUUCACACACAAGGAUACACUAACAGACCAAAAUCAAUGAGAUGUCCCUGAUCCUGCCCCUCAGCCCAACACCUGGAAUCCCUGCCCUGCCUAAUCACUCUUGCGGUCGCACUAGUGUGGAAUUCUCGGGUGUCAAGG
B12: ENSMUSG00000058297.37|Spock2 (ssRNA)
RNA: GGGAGUUCUACAGUCCGACGAUCGCUUCGAUAUCCGCAUGCUACCUGGCUCCAGUGGGGGAGGACUGGGGAGUGUGGCUUGUGUGUAUGUGUGAUAUGAGAUGUGUGUGUAUGAUGUGAGAUGUGAGUGUGUGAUGUGAGAUGUGUGUAUGUGAGAUGUGUGUGUGUGUGUGUGUGUGUGUGAUGUGAGUCACCCAAAGGUCCCUAUGUUAUUGAUUUUCAAAUGCACACUUUCACACACAAGGAUACACUAACAGACCAAAAUCAAUGAGAUGUCCCUGAUCCUGCCCCUCAGCCCAACACCCUCUUGCGGUCGCACUAGUGUGGAAUUCUCGGGUGUCAAGG
B13: ENSMUSG00000058297.39|Spock2 (ssRNA)
RNA: GGGAGUUCUACAGUCCGACGAUCGCUUCGAUAUCCGCAUGCUAGGGGGAGGACUGGGGAGUGUGGCUUGUGUGUAUGUGUGAUAUGAGAUGUGUGUGUAUGAUGUGAGAUGUGAGUGUGUGAUGUGAGAUGUGUGUAUGUGAGAUGUGUGUGUGUGUGUGUGUGUGUGUGAUGUGAGUCACCCAAAGGUCCCUAUGUUAUUGAUUUUCAAAUGCACACUUUCACACACAAGGAUACACUAACAGACCAAAAUCAAUGAGAUGUCCCUGAUCCUGCCCCUCAGCCCAACACCUGGAAUCCCUGCCUCUUGCGGUCGCACUAGUGUGGAAUUCUCGGGUGUCAAGG
B14: ENSMUSG00000058297.38|Spock2 (ssRNA)
RNA: GGGAGUUCUACAGUCCGACGAUCGCUUCGAUAUCCGCAUGCUAUCCAGUGGGGGAGGACUGGGGAGUGUGGCUUGUGUGUAUGUGUGAUAUGAGAUGUGUGUGUAUGAUGUGAGAUGUGAGUGUGUGAUGUGAGAUGUGUGUAUGUGAGAUGUGUGUGUGUGUGUGUGUGUGUGUGAUGUGAGUCACCCAAAGGUCCCUAUGUUAUUGAUUUUCAAAUGCACACUUUCACACACAAGGAUACACUAACAGACCAAAAUCAAUGAGAUGUCCCUGAUCCUGCCCCUCAGCCCAACACCUGGAAUCUCUUGCGGUCGCACUAGUGUGGAAUUCUCGGGUGUCAAGG

In all, about 9,900 sequences were measured (“r (bound/input frequency ratio)”: median about 0.7, highest 2% from about 6.5 on). Many of the other results were omitted from the sample, so the highest values are more common in it than they were.

TDP-43, sequence (Q13148 whole entry): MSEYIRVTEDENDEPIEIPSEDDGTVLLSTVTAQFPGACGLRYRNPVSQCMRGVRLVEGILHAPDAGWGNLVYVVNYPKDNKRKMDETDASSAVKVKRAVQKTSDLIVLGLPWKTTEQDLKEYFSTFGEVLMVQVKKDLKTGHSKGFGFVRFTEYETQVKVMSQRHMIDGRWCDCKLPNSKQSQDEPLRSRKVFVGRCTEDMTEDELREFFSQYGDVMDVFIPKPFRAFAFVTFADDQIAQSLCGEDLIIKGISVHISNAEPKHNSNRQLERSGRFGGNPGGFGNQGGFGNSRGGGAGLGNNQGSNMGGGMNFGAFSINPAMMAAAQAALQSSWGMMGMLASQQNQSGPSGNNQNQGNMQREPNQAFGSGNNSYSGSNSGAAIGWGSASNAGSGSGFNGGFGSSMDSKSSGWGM

The assay addresses TDP-43 (Homo sapiens, UniProt Q13148 1-414). In words: RNA Bind-n-Seq with designed 260-mer pool; 25 mM Tris-HCl, 150 mM KCl, 3 mM MgCl2, BSA (printed 500 mg/mL), 20 units/mL SUPERase IN; pH not stated; 500 nM RNA pool, 1 h, 4 C; TDP-43 5, 50, 500 nM; high values mean tight binding. The conditions noted are these: protein: recombinant; tags: SBP (GST cleaved off with PreScission; pGEX-GST-SBP). An outline of the steps: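 In 25 mM Tris-HCl, 150 mM KCl, 3 mM MgCl2, BSA and SUPERase IN, 500 nM of an in vitro-transcribed 260-nt 3′ UTR oligo pool was incubated for 1 h at 4 °C with SBP-tagged TDP-43 (5, 50 or 500 nM) captured on streptavidin beads. RNA remaining after washes was biotin-eluted, reverse transcribed, PCR-amplified and sequenced. Binding, R, is the bound-sample abundance of each oligo, normalized to mapped reads, divided by its abundance in input. Each duplicate used a separate, independent protein batch.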
On to B1, for which the binding signal is 4.76 R (bound/input frequency ratio).

For B2, the binding signal was 0.339 R (bound/input frequency ratio).

On to B3, for which the binding signal was 0.125 R (bound/input frequency ratio).

For the molecule B4, the binding signal was 0.845 R (bound/input frequency ratio).

Turning to B5, the binding signal was 0.841 R (bound/input frequency ratio).

B6: the binding signal is 0.614 R (bound/input frequency ratio).

Turning to B7, the binding signal is 0.428 R (bound/input frequency ratio).

Take B8: the binding signal was 1.21 R (bound/input frequency ratio).

Consider B9, for which the binding signal is 8.17 R (bound/input frequency ratio).

With B10, the binding signal is 2.11 R (bound/input frequency ratio).

In the case of B11, the binding signal was 5.21 R (bound/input frequency ratio).

On to B12, for which the binding signal is 6.03 R (bound/input frequency ratio).

For B13, the binding signal is 5.98 R (bound/input frequency ratio).

As to B14, the binding signal was 6.55 R (bound/input frequency ratio).

Values taken from publication PMC12864922, “TDP-43 directly inhibits mRNA accumulation in neurites through modulation of mRNA stability”.
